# Assay results as given in PubChem BioAssay AID1851 (National Center for Advancing Translational Sciences (NCATS), 2009).
# Hit rate of the full screen: of about 16,000 compounds, about 4,000 (25%) were called active. Not shown: some 26% with an inconclusive outcome. The list is a sample of the results. Unmarked numbers belong to inactive results. Calls follow the shape of the dose curve; as a rule, active = well fitted curve in the direction sought with a large enough effect; inconclusive = small, poorly fitted or top-dose-only effect, or effect the other way; inactive = no such curve, though single readings can be large or run the other way.
# Target: Cytochrome P450 2C9 (Homo sapiens) (UniProt P11712)
# Sequence (P11712 whole entry, looked up): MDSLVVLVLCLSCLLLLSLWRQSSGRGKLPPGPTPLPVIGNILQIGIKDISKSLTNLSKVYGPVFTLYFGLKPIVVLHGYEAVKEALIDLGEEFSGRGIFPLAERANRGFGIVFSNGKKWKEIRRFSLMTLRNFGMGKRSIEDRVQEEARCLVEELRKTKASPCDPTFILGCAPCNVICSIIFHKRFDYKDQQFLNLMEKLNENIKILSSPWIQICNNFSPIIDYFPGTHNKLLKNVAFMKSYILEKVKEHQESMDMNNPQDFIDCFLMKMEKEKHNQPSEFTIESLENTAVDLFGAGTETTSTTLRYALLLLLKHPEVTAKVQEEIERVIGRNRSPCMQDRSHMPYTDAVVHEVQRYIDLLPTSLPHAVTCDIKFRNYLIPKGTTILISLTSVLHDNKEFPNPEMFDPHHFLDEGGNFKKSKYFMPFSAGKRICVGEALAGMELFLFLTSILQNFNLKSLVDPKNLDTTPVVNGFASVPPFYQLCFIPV
# Experiment: Cytochrome panel assay with activity outcomes
# Conditions: recombinant CYP, pro-luciferin dealkylation, luminescence, p450-cyp2c9; series mostly up to 57.1 µM; activity, negative = inhibition: at the top concentration
# % is scaled to controls: 0 for no effect and ±100 for the full control effect.
SMILES,"activity, negative = inhibition",AC50
Cc1cc(C(C)(C)C)cc(C)c1CC1=NCCN1,inactive,–
C[C@](N)(CCP(=O)(O)O)C(=O)O,7.57%,–
CC(=O)OC1=CC2=CC[C@H]3[C@H]4CCC(=O)[C@@]4(C)CC(=O)[C@]3(S)[C@]2(C)CC1,4.96% [at 11.4 µM],–
CC(C)Oc1cccnc1N(C)C1CCN(Cc2ccccc2)CC1,-16.1%,–
O=C(O)[C@@H]1[C@H](C(=O)O)[C@]2(Cl)C(Cl)=C(Cl)[C@@]1(Cl)C2(Cl)Cl,-24.4% [at 11.4 µM],–
S=P(C1CCCCC1)(C1CCCCC1)[C@H](c1cccnc1)N1CCCC1,-6.57% [at 11.4 µM],–
CC[C@H]1CN2CCc3cc(OC)c(OC)cc3[C@H]2C[C@@H]1C[C@H]1NCCc2c1[nH]c1ccc(O)cc21,5.99% [at 11.4 µM],–
NCCSC(c1ccccc1)c1ccccc1,–,1 µM (active)
O=C(Nc1ccccc1)N1CCCC2(CCN(C(=O)Oc3ccccc3)CC2)C1,-17.9%,–
NC[C@@H](O)CSP(=O)(O)O,10.5% [at 11.4 µM],–
CC(C)(C)NC[C@@H](O)COc1cccc2[nH]c(C#N)cc12,-27.6%,–
C=CCn1c(O)c(C(C)=NCCCN2CCOCC2)c(=O)[nH]c1=O,-27.5%,–
C=C1C(O)(c2ccccc2)C2CC[N+]1(C)CC2 (centres undefined),35.1%,–
CC[C@@H](CO)NC(=O)[C@H]1C=C2c3cccc4c3c(cn4C)C[C@H]2N(C)C1,-29.9%,–
O[C@@H](c1cc(-c2ccccc2)nc2c1ccc1ccccc12)[C@@H]1CCCCN1,-8.99% [at 11.4 µM],–
CN1C(=O)C(=Cc2ccc(N3CCCCCC3)o2)C(=O)N(C)C1=S,–,7.94 µM (active)
CCOP(=O)(OCC)C(NC(C)=O)C(Cl)(Cl)Cl (centres undefined),-14%,–
CCCCn1c(O)c(C(CC)=Nc2ccc(OC)cc2OC)c(=O)[nH]c1=O,–,14.1 µM (active)
C[C@H](c1ccccc1)N1CCN([C@@H](C)c2ccccc2)CC1,5.45% [at 11.4 µM],–
Clc1ccc(C2=CCC[C@H]3CC[C@@H]2N3)cn1,24.7%,–
C=C1[C@@H]2CC[C@H]3[C@@]4(C)C[C@@H](O[C@@H]5O[C@H](CO)[C@H](OS(=O)(=O)O)[C@@H](OS(=O)(=O)O)[C@@H]5OC(=O)CC(C)C)C[C@@H](C(=O)O)[C@H]4CC[C@@]3(C2)[C@H]1O,7.32% [at 25.6 µM],–
CN(CCc1ccc(Cl)c(Cl)c1)[C@H]1CCCC[C@H]1N1CCCC1,-18.7%,–
NNC(=O)c1ccc(O)cc1,inactive,–
CN1[C@@H]2CC[C@H]1CC(NC(=O)c1nn(C)c3ccccc13)C2 (some centres undefined),-3.75%,–
CCCCn1c(O)c(C(CC)=NCc2ccc(F)cc2)c(=O)[nH]c1=O,–,3.55 µM (active)
COc1cc(OC)c(/C=C2/C(=O)Nc3ccccc32)c(OC)c1,–,25.1 µM (active)
COc1ccc2c(c1)CCC1[C@@H]2CCC2(C)[C@@H](NCCCCCCN3C(=O)C=CC3=O)CC[C@@H]12 (some centres undefined),5.58%,–

SMILES,"activity, negative = inhibition",AC50
CC(C)CN1CCCC2(CCN(C(=O)c3ccncc3)CC2)C1,-28.7%,–
Cn1ccnc1,-9.78%,–
O=C(O)Cc1ccc([N+](=O)[O-])cc1[N+](=O)[O-],11.5% [at 11.4 µM],–
O=C(O)[C@@H](O)[C@@H](O)[C@@H]1[O][Sb][O][C@@H]1CO,5.16% [at 11.4 µM],–
C[C@@H](O)CN(CCN(C[C@@H](C)O)C[C@@H](C)O)C[C@@H](C)O.O=[N+]([O-])O.[Cu],–,0.794 µM (active)
CN1CCN(c2ncc3ncc(=O)n(C)c3n2)CC1,-1.78%,–
C=CCN1C[C@H](C)N([C@H](c2ccc(C(=O)N(CC)CC)cc2)c2cccc(OC)c2)C[C@H]1C,-11.6%,–
CO[C@@H]1CC=C2CCN3CCC4=C(CC(=O)OC4)[C@]23C1,11.3%,–
CNC(=S)NC1CC2CCCC(C1)N2CC(C)C (centres undefined),-4.41%,–
CCN1CCN(S(=O)(=O)c2ccc(Cl)nc2)CC1,16%,–
CCN(CC)CCO[C@H]1CC[C@@]2(C)C(=CC[C@@H]3[C@H]2CC[C@]2(C)C(=O)CC[C@H]32)C1,-1.59%,–
CCC(=O)Nc1ccc(N2CCN(CC)CC2)c(Cl)c1,-6.79%,–
O=C(OC1CCN(CCCl)CC1)C(c1ccccc1)c1ccccc1,inactive,–
CC1=C2[C@@H]3OC(=O)[C@@H](C)[C@@H]3CC[C@]2(C)C=CC1=O,-19.6% [at 25.6 µM],–
CCC(CC)C(=O)NC1CCSC1=O (centres undefined),-18.2%,–
O=C(COc1ccc2ccccc2c1)N1CCN(CC2CC3C=CC2C3)CC1 (centres undefined),–,17.8 µM (active)
Cn1c(O)c(C(c2ccccn2)c2c(O)n(C)c(=S)[nH]c2=O)c(=O)[nH]c1=S,-3.3%,–
O=C(Nc1ccccc1)N1CC2(CCN(C(=O)Oc3ccccc3)CC2)C1,inactive,–
C=C(C)[C@H]1CN[C@H](C(=O)O)[C@@H]1CC(=O)O,13.2%,–
Oc1ccc([C@H](O)[C@@H]2CCCCN2)cc1O,-5.3% [at 11.4 µM],–
Cc1cc[c]([Sb]2[O][C@H]([C@H](O)[C@H](O)C(=O)O)[C@@H](CO)[O]2)cc1,14% [at 11.4 µM],–
C/C=C1\C[C@H](C)[C@@](O)(CO)C(=O)OCC2=CCN3CC[C@@H](OC1=O)[C@@H]23,2.59% [at 25.6 µM],–
CNC[C@H](O)c1ccc(OC(=O)C(C)(C)C)c(OC(=O)C(C)(C)C)c1,inactive,–
Cc1cc(OC(=O)CCCNC(=O)OC(C)(C)C)c2c3c(c(=O)oc2c1)CCC3,–,11.2 µM (active)
O=P(O)(O)c1ccccc1 (tested in a mixture with another compound),0.15% [at 11.4 µM],–
Cc1nc2ccccc2cc1C[N+]12CN3CN(CN(C3)C1)C2,18.3% [at 11.4 µM],–
COc1ccc2c(c1)C13CCCC[C@@H]1C(C2)N(C)CC3 (some centres undefined),-5.05% [at 25.6 µM],–
